Screening data (PubChem)
ADAM10 inh – human ADAM10 inhibitors, primary screen, biochemical, QFRET, HTS | inhibition, % at 7 µM | 370,000 compounds, 0.62% hits | recombinant ADAM10, EDANS/DABCYL FRET peptide cleavage, 3 h;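 active = inhibition above a per-campaign cutoff equal to the mean of compounds falling between control-based bounds plus 3 SD, cut at about 20% in these data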;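 also: 0% = DMSO wells while the 100% control is not disclosed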
proKLK7 act – proKLK7 zymogen activators, primary screen, biochemical, fluorescence intensity; Kallikrein-7 (Homo sapiens), P49862; purified proKLK7, EDANS-DABCYL substrate fluorescence; 100% is mature enzyme control, 0% vehicle; activation, % at 7 µM; 370,000 compounds, 0.9% hits;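 active = activation above the mean of all tested compounds plus 3 SD, computed per campaign excluding outliers beyond control limits, cut at about 13% in these data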
MPTP block – mitochondrial permeability transition pore inhibitors, primary screen, biochemical, isolated mouse mitochondria, absorbance | 360,000 compounds, 1.4% hits | AID 602449, 2012 | inhibition, % at 10 µM | Ca2+ swelling absorbance, 30 min;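 active = inhibition of 50% or more, scaled per plate between neutral and stimulator controls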;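 also: 0% = DMSO wells given calcium and 100% = 1 mM EGTA wells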
rCAG binder – binders of r(CAG) RNA repeats, primary screen, biochemical, fluorescence | r(CAG) RNA repeat, TO-PRO-1 dye displacement fluorescence | inhibition, % at 3 µM | 370,000 compounds, 1.3% hits | AID 651821, 2012;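 active = inhibition above the plate cutoff, the mean of all test compounds on that plate plus 3 SD, cut at about 35% in these data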;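 also: 0% = DMSO alone and 100% = 100 µM mitoxantrone as full dye displacement; higher means more dye released from RNA so lower well fluorescence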
ADAM17 inh – ADAM17 inhibitors, primary screen, biochemical, QFRET. Disintegrin and metalloproteinase domain-containing protein 17 (Homo sapiens), P78536. recombinant ADAM17, EDANS/DABCYL FRET peptide cleavage. inhibition, % at 6.95 µM. 370,000 compounds, 0.83% hits;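 active = inhibition above the mean of compounds lying between control limits plus 3 SD, set per campaign, cut at about 8.5% in these data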;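 also: 0% = DMSO-only wells as the low control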
DSG3 Ab inh – inhibitors of pemphigus antibody binding to DSG3, primary screen, biochemical, bead-based, flow cytometry, scFv-GFP; AID 588358, 2011; DSG3-coupled beads, scFv-anti-DSG3-GFP binding; hits give low values; 310,000 compounds, 0.48% hits; binding (percent of control), % at 10 µM;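 active = binding more than 3 SD below its plate's average and above zero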;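 also: hits lower antibody fragment binding to DSG3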
Target sequence (P32926 whole entry, looked up, the tested form may be a part): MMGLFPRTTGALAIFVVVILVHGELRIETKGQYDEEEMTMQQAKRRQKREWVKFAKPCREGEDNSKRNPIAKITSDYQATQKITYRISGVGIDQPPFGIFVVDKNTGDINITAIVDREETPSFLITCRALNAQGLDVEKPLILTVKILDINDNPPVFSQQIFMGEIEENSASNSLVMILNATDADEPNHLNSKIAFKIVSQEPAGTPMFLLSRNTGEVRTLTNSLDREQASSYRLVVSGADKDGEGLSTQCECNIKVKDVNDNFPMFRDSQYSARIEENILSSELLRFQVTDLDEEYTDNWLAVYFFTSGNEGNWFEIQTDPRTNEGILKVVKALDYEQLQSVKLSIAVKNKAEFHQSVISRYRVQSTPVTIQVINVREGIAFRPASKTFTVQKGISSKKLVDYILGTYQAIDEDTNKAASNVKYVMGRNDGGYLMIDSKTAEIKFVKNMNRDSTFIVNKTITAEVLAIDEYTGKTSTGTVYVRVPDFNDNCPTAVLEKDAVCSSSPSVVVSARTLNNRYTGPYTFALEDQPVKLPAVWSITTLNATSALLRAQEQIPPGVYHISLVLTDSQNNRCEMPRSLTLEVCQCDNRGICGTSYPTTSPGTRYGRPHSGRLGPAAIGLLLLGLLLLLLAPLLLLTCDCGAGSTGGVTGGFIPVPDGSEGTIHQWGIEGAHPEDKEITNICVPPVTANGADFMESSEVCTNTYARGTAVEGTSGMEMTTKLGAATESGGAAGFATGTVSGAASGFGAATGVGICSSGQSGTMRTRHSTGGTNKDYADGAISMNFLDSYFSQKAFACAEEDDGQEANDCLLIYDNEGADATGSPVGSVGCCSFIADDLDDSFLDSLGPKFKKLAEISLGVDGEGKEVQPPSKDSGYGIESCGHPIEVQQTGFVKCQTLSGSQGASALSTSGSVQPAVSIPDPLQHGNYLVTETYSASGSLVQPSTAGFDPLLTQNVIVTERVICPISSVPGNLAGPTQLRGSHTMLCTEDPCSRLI
KLK7 act conf – proKLK7 zymogen activators, confirmation, biochemical, fluorescence intensity, triplicate; shares compounds with proKLK7 act; purified proKLK7, EDANS-DABCYL substrate fluorescence; scaled: vehicle 0, mature enzyme 100; activation, % at 7 µM; 3,200 compounds, 68% hits;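 active = activation, as change over the incubation, above the mean of all tested compounds plus 3 SD, cut at about 13% in these data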
EDANS interfere – EDANS-DABCYL substrate optical interference, artefact control for kallikrein-7 zymogen activator project, biochemical, fluorescence intensity, high throughput; shares compounds with proKLK7 act; no enzyme, 4 h; solvent 0%, active enzyme control 100%; 3,200 compounds, 80% hits; activation, % at 7 µM;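 active = activation above the all-compound mean plus 3 SD, ignoring values outside control-based bounds, cut at about 4.8% in these data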;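 also: value is the 4 h activation minus the activation read at time zero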
The depositor's hits bear a star; i = inactive; . = no result given; ! = a repeat was not active. The list is not random: actives were taken first. Their share in the collection is about 4.7%.

SMILES	ADAM10 inh	proKLK7 act	MPTP block	rCAG binder	ADAM17 inh	DSG3 Ab inh	KLK7 act conf	EDANS interfere
COc1ccc(Cl)cc1S(=O)(=O)N(C)CC(=O)NCc1ccc2c(c1)OCO2	4.2	-0.4	0.3	-2.3	2.7	90.7	.	.
O=C(N/N=C/c1ccccc1O)c1ccc2c(c1)OCO2	-47.9	-5.5	-0.3	1.5	-20.4	97.7	.	.
CCOc1ccc(/C(O)=C2/C(=O)C(=O)N(c3ccccn3)C2c2ccc(F)cc2)c(C)c1 (centres undefined)	1.3	14.3*	4.4	12.0	-5.6	91.7	18.5*	19.6*
CN1C(=O)c2cccc3c(S(N)(=O)=O)ccc1c23	-462.9	71.2*	0.9	3.4	-174.5	98.6	56.2*	66.3*
COC(=O)c1c(N)n(CCCN2CCOCC2)c2nc3ccccc3nc12	i	43.4*	0.1	3.0	i	96.1	75.0*	80.3*
CCCn1c(=NC(=O)c2ccco2)c(C(=O)OCC)cc2c(=O)n3ccccc3nc21	i	88.6*	0.1	1.2	i	102.5	35.0*	35.5*
Cc1ccc(C(=O)Nc2ccccc2C(=O)O)cc1NC(=O)COc1c(C)cccc1C	-10.2	0.0	-2.9	33.2	-4.5	96.3	.	.
CCS(=O)(=O)N(C)C[C@@H]1OCc2ccccc2-c2c(n(C)c3ccccc23)C(=O)N([C@H](C)CO)C[C@@H]1C	-20.9	-0.6	.	3.9	-2.1	.	.	.
O=C(Nc1scc(-c2ccc(F)cc2)c1C(=O)O)c1ccco1	1.3	-0.7	-3.6	16.6	5.3	106.7	.	.
O=C(NCCc1ccc(F)cc1)C(=O)Nc1cc2c3c(c1)CC(=O)N3CCC2	-5.6	0.7	-1.0	5.7	-1.2	119.0	.	.
CC(C)C(=O)Nc1sc2c(c1-c1nc3ccccc3[nH]1)CCCC2	i	496.3*	0.8	19.2	-322.4	101.7	-8.5	4.7*
Cc1ccc(Cn2c(=N)c(C(=O)NCCN3CCOCC3)cc3c(=O)n4ccccc4nc32)cc1	i	0.8	-1.9	2.4	-209.0	99.7	.	.
Cc1cc(C)c(C#N)c(SCC(=O)Nc2cc(C)on2)n1	-205.4	15.7*	-0.3	2.3	-50.1	97.9	102.5*	109.0*
COc1ccc(-c2c(C)oc3c(CN4CCOCC4)c(O)ccc3c2=O)cc1	i	67.0*	0.2	-1.2	-405.9	98.1	23.5*	31.5*
CC(=O)c1ccc(-c2cc(C(C)=O)c3n(c2=O)CCC3)cc1	i	44.1*	.	0.7	-458.5	.	61.4*	74.4*
CCOC(=O)c1cc2c(=O)n3cccc(C)c3nc2n(CC2CCCO2)c1=NC(C)=O (centres undefined)	i	15.0*!	-0.4	-0.5	-252.4	124.0	6.1	7.0*
Cc1cccc(C(=O)NC(NC(=S)Nc2ccc(S(N)(=O)=O)cc2)C(Cl)(Cl)Cl)c1 (centres undefined)	7.2	-0.7	-0.3	17.9	5.8	99.9	.	.
C(=C\c1ccccc1)/CN1CCN(C(c2cc3ccccc3o2)c2nnnn2Cc2ccccc2)CC1 (centres undefined)	-18.8	0.1	3.3	4.6	-1.8	.	.	.
Cc1cc(NCCN2CCOCC2)n2nc(C)c(-c3ccccc3)c2n1	-8.1	0.2	-0.5	-7.7	-1.8	.	.	.
CCOC(=O)NN1C(=O)c2ccccc2NC1c1cccs1 (centres undefined)	i	13.9*	-0.6	-1.5	-203.1	99.7	16.5*	14.8*
COc1ccccc1C(=O)Nc1nnc(S(=O)(=O)N2CCC(C)CC2)s1	10.7	0.6	13.8	12.1	5.8	99.9	.	.
NC(=O)c1sc2nc(N3CCOCC3)c3c(c2c1N)CCCC3	i	20.9*	-7.1	5.3	-334.1	105.3	-0.7	0.2
CC[C@@H]1C(c2cccc(C)c2)=NN(c2ccccc2)[C@H]1C(=O)N1CCOC1=O	-68.0	40.9*	0.4	4.6	-17.4	100.8	55.5*	51.5*
CCc1nc2ccc(C(=O)N3CCCCC3)cn2c1N(CCC(C)C)CCN(C)C	-26.0	0.2	-0.1	-3.6	-4.2	.	.	.
COc1ccc(C2C3=C(CCCC3=O)Nc3nc(C(F)(F)F)nn32)cc1OC (centres undefined)	-43.7	15.2*	0.9	-0.8	-20.6	96.7	43.0*	57.9*
SMILES	ADAM10 inh	proKLK7 act	MPTP block	rCAG binder	ADAM17 inh	DSG3 Ab inh	KLK7 act conf	EDANS interfere
CN(C(=O)C1CCOC1)c1nnc(-c2cnccn2)s1 (centres undefined)	-9.4	28.6*	1.2	1.0	-7.7	103.1	26.0*	25.9*
Cc1nnnn1/C(=C\c1ccccc1)C(=O)OCC(=O)NC1CCCCC1	-13.2	-0.1	-0.3	-8.0	-2.4	111.9	.	.
COc1cccc(/C=C2\SC(N)=NC2=O)c1OS(=O)(=O)c1ccccc1	4.3	-0.1	-1.3	-0.4	-0.8	95.9	.	.
Cc1c(CC(=O)N2CCN(C(=O)C3COc4ccccc4O3)CC2)c(=O)oc2cc(O)ccc12 (centres undefined)	i	58.3*	-1.2	5.7	i	99.4	74.5*	74.9*
Nc1cccc2c1C(=O)N(C(=O)/C=C/c1cccc(Br)c1)C2=O	-47.3	6.5	0.7	11.6	-21.2	98.4	.	.
Cc1ccc(NC2=C/C(=N/S(=O)(=O)c3cccs3)c3ccccc3C2=O)cc1	2.9	0.0	9.6	17.5	1.9	93.4	.	.
CN1CCN(C2CN(Cc3ccc(F)cc3)S(=O)(=O)C2)CC1 (centres undefined)	-10.9	-0.2	-0.3	1.6	-4.9	.	.	.
Cc1ccc(C(=O)Nc2ccc(C(=O)N/N=C/c3c[nH]c4ccccc34)cc2)cc1	-16.7	-11.5	-0.3	11.6	-5.1	90.4	.	.
COc1cc(C(NC(C)=O)NC(C)=O)ccc1OCc1ccccc1	1.3	-0.3	-0.1	-2.0	-0.7	106.5	.	.
COC(=O)c1ccc(C(=O)OC)c(NS(C)(=O)=O)c1	-24.2	28.0*	0.2	3.2	-15.3	97.2	21.4*	20.6*
CN(C)CCCNc1oc(-c2ccc(Cl)cc2)nc1C#N	i	34.3*	9.5	1.4	-247.1	101.5	23.6*	21.1*
Cc1ccc(-c2nnc(SCC(=O)Nc3ccc(-c4nc5ccc(C)cc5s4)cc3)n2Cc2ccco2)cc1	-76.4	103.9*	.	22.7	-21.7	.	93.7*	116.3*
